Rows were chosen to be rich in hits. Some 2.9% of all compounds tested hit in one or more screens of this group.
ADAM10 inh: inhibitors of human ADAM10 | recombinant ADAM10, EDANS/DABCYL FRET peptide cleavage, 3 h | inhibition, % at 7 µM | 0.62% of 370,000 active;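 active = inhibition above a per-campaign cutoff equal to the mean of compounds falling between control-based bounds plus 3 SD, cut at about 20% in these data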;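 note: 0% = DMSO wells while the 100% control is not disclosed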
PLCg1 inh: blocks human PLC-gamma1 enzyme activity. inhibition, % at 12.2 µM. 0.84% of 370,000 active. purified PLC-gamma1, fluorogenic substrate, fluorescence; in the data active = inhibition above about 9.5%
proKLK7 act: activators of human kallikrein-7 zymogen. P49862. purified proKLK7, EDANS-DABCYL substrate fluorescence; 100% is mature enzyme control, 0% vehicle. activation, % at 7 µM. 0.9% of 370,000 active;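 active = activation above the mean of all tested compounds plus 3 SD, computed per campaign excluding outliers beyond control limits, cut at about 13% in these data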
Target sequence (P49862 whole entry, looked up): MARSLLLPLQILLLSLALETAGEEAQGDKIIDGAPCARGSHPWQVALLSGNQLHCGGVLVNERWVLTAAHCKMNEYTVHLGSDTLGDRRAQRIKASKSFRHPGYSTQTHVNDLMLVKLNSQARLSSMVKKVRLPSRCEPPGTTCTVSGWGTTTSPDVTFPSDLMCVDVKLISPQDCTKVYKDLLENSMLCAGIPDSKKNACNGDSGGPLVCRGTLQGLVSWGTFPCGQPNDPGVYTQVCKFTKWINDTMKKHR
PLC-beta3 inh: inhibitors of human phospholipase C beta3; 0.18% of 370,000 active; inhibition, % at 12.2 µM; Purified PLC-beta3, fluorogenic substrate, fluorescence; AID 720704;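 note: 0% = median of compound wells on plate and 100% = full blocker control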
ADAM17 inh: ADAM17 inhibition, QFRET primary screen; 0.83% of 370,000 active; recombinant ADAM17, EDANS/DABCYL FRET peptide cleavage; P78536; inhibition, % at 6.95 µM;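 active = inhibition above the mean of compounds lying between control limits plus 3 SD, set per campaign, cut at about 8.5% in these data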;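 note: 0% = DMSO-only wells as the low control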
ADAM10 counter: inhibits human ADAM10 in ADAM17 exosite counter-screen | shares compounds with ADAM17 inh | AID 743256 | recombinant ADAM10, EDANS/DABCYL FRET peptide cleavage, 3 h | 47% of 2,900 active | inhibition, % at 6.95 µM;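 active = mean inhibition over the triplicate runs exceeds the activity threshold set in the earlier primary screen, cut at about 20% in these data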;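 note: 0% = DMSO wells and 100% = marimastat wells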
ADAM17 confirm: confirmation of inhibitors of human ADAM17; shares compounds with ADAM17 inh; recombinant ADAM17, EDANS/DABCYL QFRET peptide cleavage; inhibition, % at 6.95 µM; 65% of 2,900 active;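 active = mean inhibition across replicates above the hit cutoff set in the primary screen, cut at about 8.5% in these data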;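 note: 0% = DMSO wells and 100% = marimastat wells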
PLCgamma1 ctr: PLC-gamma1 inhibition, counter-screen for PLC-beta3 hits; shares compounds with PLCg1 inh; purified PLC-gamma1, fluorogenic substrate, fluorescence; inhibition, % at 12.3 µM; 3.1% of 3,300 active; AID 743258; in the data active = inhibition above about 9.5%
PLCbeta3 conf: confirmation of human PLC-beta3 inhibitors; shares compounds with PLCg1 inh; purified PLC-beta3, fluorogenic substrate fluorescence; inhibition, % at 12.3 µM; 1% of 3,300 active
Starred values were filed as active, the others as inactive; x = no result given. Cut-off read from the data, not from the text of the source, unless noted: active = inhibition above about 11%; inactive = the rest.

SMILES | ADAM10 inh | PLCg1 inh | proKLK7 act | PLC-beta3 inh | ADAM17 inh | ADAM10 counter | ADAM17 confirm | PLCgamma1 ctr | PLCbeta3 conf
COc1ccc(CCn2c(=N)c(C(=O)NCCN3CCOCC3)cc3c(=O)n4ccccc4nc32)cc1OC | -25 | -8 | -1 | -11 | -4 | x | x | x | x
COc1ccc(N2C(=O)c3ccccc3NC2c2ccc(NC(C)=O)cc2)c(OC)c1 (stereo unspecified) | -94 | -27 | 4 | -54 | -33 | x | x | x | x
Cc1ccccc1-c1nnn(Cc2ccc(F)cc2Cl)n1 | 11 | 11* | -2 | 2 | 10* | 18 | 11* | -9 | -7
O=C(CCNC(=O)c1ccco1)NCCc1ccc(Cl)cc1 | -10 | -1 | 0 | -2 | -1 | x | x | x | x
Cc1cc2c(c(=O)o1)[C@@]1(C(=O)N(C)c3ccc([N+](=O)[O-])cc31)C1=C(CCCC1=O)O2 | 4 | 9.5* | 0 | 10 | 8.7* | 0 | 4 | -2 | 1
COc1ccc(NS(=O)(=O)c2cccc(NC(=O)C3=NN(c4ccccc4)C(=O)CC3)c2)cc1 | 5 | -2 | 1 | -3 | 0 | x | x | x | x
O=C(Nc1cccc(S(=O)(=O)C(F)F)c1)c1ccc(S(=O)(=O)N2CCOCC2)cc1 | 13 | 4 | 0 | 13* | 11* | 14 | 9.6* | 0 | 1
O=C(CCC(=O)c1cccs1)OCc1nc2ccccc2s1 | -14 | -2 | 0 | -5 | -4 | x | x | x | x
N#Cc1ccccc1CSc1ccccn1 | 12 | 9 | 1 | 11* | 9.1* | -8 | 0 | -6 | -8
COc1ccccc1NC(=O)CSc1ccc2nnc(-c3ccccn3)n2n1 | -8 | 0 | -1 | 2 | -2 | x | x | x | x
CC1(C(=O)Nc2ccc(Cl)c(Cl)c2)CCN1C(=O)C1CCCCC1 (stereo unspecified) | -1 | 16* | 0 | 4 | 10* | 9 | 9.9* | -5 | -3
Nc1nonc1C(=O)NCCNCc1cc(Br)ccc1OCc1ccccc1F | 25* | 9.8* | 0 | 11* | 14* | 2 | 5 | 0 | 3
Cc1c([N+](=O)[O-])cnc(Sc2ccccc2)c1[N+](=O)[O-] | 4 | 11* | 0 | 1 | 10* | 5 | 3 | 9.5* | 0
CCOC(=O)c1cnc2ccc(Br)cc2c1NCC(C)O (stereo unspecified) | 7 | 12* | 1 | 5 | 10* | -6 | 1 | -4 | -1
CC(C)C(c1nnnn1Cc1ccco1)N1CCN(c2cccc(Cl)c2)CC1 (stereo unspecified) | 20 | 12* | 0 | 2 | 14* | 12 | 8 | -5 | -6
O=C1/C(=C/c2cccc([N+](=O)[O-])c2)CCc2ccccc21 | 4 | 5 | 0 | -5 | -1 | x | x | x | x
NC(=O)c1ccsc1NC(=O)CSc1nncs1 | -4 | 1 | 0 | -7 | -1 | x | x | x | x
CC1=NN(c2ccccc2)C(=O)/C1=C/c1cccs1 | 18 | 25* | 0 | 16* | 10* | 1 | 0 | 1 | -1
C[C@@H]1CN([C@H](C)CO)S(=O)(=O)c2ccc(Br)cc2O[C@@H]1CN(C)C(=O)Nc1ccc(C(F)(F)F)cc1 | 5 | 2 | 0 | 1 | 0 | x | x | x | x
COC(=O)[C@]12C[C@H](CC(=O)NCc3ccc(C)o3)C(=O)N(Cc3ccccc3)C1=C[C@H](C(C)(C)C)O[C@@H]2C | 9 | 10* | 0 | 8 | 10* | 11 | 6 | -9 | -5
Cc1ccc(Cn2c(=N)c(C(=O)NC3CCCCC3)cc3c(=O)n4ccccc4nc32)cc1 | -463 | -95 | -1 | -125 | -140 | x | x | x | x
CC(=O)NC(c1cccc(F)c1)c1nc(/C=C/c2ccccc2)cs1 (stereo unspecified) | 9 | 10* | 1 | 8 | 11* | 11 | 6 | -8 | -6
